S1P2 antag – human S1P2 receptor antagonists, primary screen, cell-based. Sphingosine 1-phosphate receptor 2 (Homo sapiens), O95136. inhibition, % at 5 µM. AID 736, 2007. 0.21% of 97,000 active. cell-based S1P2 antagonist assay, inhibition at 5 uM; in the data active means inhibition above about 45%;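 further: CRE beta-lactamase reporter cells expressing human S1P2 stimulated with S1P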
Target sequence (O95136 whole entry, looked up): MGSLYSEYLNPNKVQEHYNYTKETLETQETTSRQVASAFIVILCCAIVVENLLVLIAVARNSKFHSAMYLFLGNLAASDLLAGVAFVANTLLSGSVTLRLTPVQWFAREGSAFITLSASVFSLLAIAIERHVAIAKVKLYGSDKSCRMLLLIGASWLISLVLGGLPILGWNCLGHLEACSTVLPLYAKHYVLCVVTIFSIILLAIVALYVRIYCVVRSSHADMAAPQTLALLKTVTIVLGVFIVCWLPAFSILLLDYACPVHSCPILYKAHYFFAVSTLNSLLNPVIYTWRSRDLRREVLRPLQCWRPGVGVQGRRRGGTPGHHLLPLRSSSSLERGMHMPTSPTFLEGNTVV
GALR2 ag – GALR2 receptor agonists, primary screen, cell-based | GALR2-expressing cells, agonist activation read-out | Galanin receptor type 2 (Homo sapiens), O43603 | 0.48% of 140,000 active | activation, % (no concentration beside the values); in the data active means activation above about 5%, passing the limit was not always enough
GALR2 blocker – GALR2 antagonists in receptor-expressing cells, primary screen; AID 828, 2007; inhibition, % at 4 µM; Galanin receptor type 2 (Homo sapiens), O43603; 0.39% of 140,000 active; antagonist mode; in the data active means inhibition above about 27%;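 further: cells stimulated with galanin 1-16 at roughly its EC80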
MRP reversal – reversal of MRP1-mediated doxorubicin resistance, primary screen, H69AR cells, doxorubicin co-treatment | H69AR cells + 2 uM doxorubicin, CellTiter-Glo, 72 h | 0.04% of 85,000 active | differential viability (reversal), % at 10 µM | AID 602, 2007;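 active means viability drop by adding the cancer drug above about 55%, with treated viability meeting a 40% cutoff, limit read from the data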;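 further: larger differential means the compound sensitizes cells more to doxorubicin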
S1P2 agonist – S1P2 receptor agonists, primary screen, cell-based; Sphingosine 1-phosphate receptor 2 (Homo sapiens), O95136; S1P2-expressing cell line, agonist reporter read-out; activation, % at 4.5 µM; 0.46% of 97,000 active; in the data active means activation above about 16%
MRP1 act – H69AR viability gain despite doxorubicin, primary screen, MRP-1 activator project, H69AR cells, CellTiter-Glo. 0.61% of 140,000 active. AID 799, 2007. viability rescue. viability increase, % at 10 µM;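 active means viability gain under doxorubicin at or above a set limit, the compound median plus 3 SD, cut at about 4.7% in these data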;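 further: MRP-1 overexpressing cells given doxorubicin 25 µM after compound pretreatment; 18-22 h compound pretreatment then 72 h with doxorubicin before readout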
A number is an active result; – = inactive; · = no result shown. The list is not random: actives were taken first. Their share in the collection is about 1.8%.

SMILES | S1P2 antag | GALR2 ag | GALR2 blocker | MRP reversal | S1P2 agonist | MRP1 act
Cc1ccc2[nH]c3c(N4CCN(Cc5ccccc5)CC4)ncnc3c2c1 | 58.8 | – | – | – | – | –
O=C1CC(c2nc3ccccc3[nH]2)CN1c1cccc(C(F)(F)F)c1 (stereo not given) | · | – | – | – | · | 7.7
CC(=O)NC1=NN(C(C)=O)C(C)(CCS(=O)(=O)c2ccc(Br)cc2)S1 (stereo not given) | · | 6.9 | – | · | · | –
Cc1ccc(Cn2ccc(NC(=O)c3noc4c3CCCCC4)n2)cc1 | · | – | – | – | · | 4.7
COCCCNC(=O)c1ccc(Cn2c(=O)c3ccccc3n(Cc3ccccc3C#N)c2=O)cc1 | – | – | – | – | – | –
CC(C(=O)N1c2ccccc2CCc2ccccc21)n1nnc(-c2ccc(N(C)C)cc2)n1 (stereo not given) | – | – | – | – | – | 8.2
COC(=O)CCc1c(C)[nH]c(C(=O)OCc2ccccc2)c1C | – | – | – | – | – | 5.1
COc1ccc(NC(=O)c2cccs2)cc1 | – | – | – | – | – | –
COc1ccc(-n2nnnc2S(=O)(=O)Cc2ccc(C(=O)O)cc2)cc1 | – | – | – | – | – | –
O=C(COc1ncnc2ccccc12)c1ccc2c(c1)OCCO2 | – | – | – | – | – | –
COc1ccc(C2=Nn3c(nnc3C3CCCCC3)SC2)cc1OC | – | – | – | – | 36 | –
COCCn1nnnc1CN1CCN2CCCC2C1 (stereo not given) | – | – | – | – | 43 | –
Cc1cc(C)c(S(=O)(=O)N2CCOC2CNC(=O)C(=O)NCc2cccnc2)c(C)c1 (stereo not given) | · | – | – | · | · | –
CCCOC(=S)NC(=O)c1sc2ccccc2c1Cl | – | – | – | · | – | 5.7
Cc1nc2c(ccc3nc(NC(=O)C(c4ccccc4)c4ccccc4)sc32)s1 | · | – | – | · | · | 15
COc1ccc(/C=N/Nc2cc(OC)ncn2)cc1 | · | – | – | · | · | 5.4
COc1cc(/C=C(/C#N)c2nc3ccccc3[nH]2)ccc1OCC(=O)Nc1ccccc1C(C)C | – | – | – | · | 18.9 | –
CCN(CC)C(=O)c1sc(NC(=O)c2ccncc2)c(C(=O)OC)c1C | · | – | – | · | · | –
CCOc1cc(C2C(C(=O)OC(C)C)=C(C)N=C3SCCC(=O)N32)ccc1OC(C)=O (stereo not given) | – | – | – | – | – | –
CCOc1ccc2[nH]c3c(N4CCN(c5ccccn5)CC4)ncnc3c2c1 | – | – | – | · | – | –
O=S(=O)(c1ccc(N2CCC(c3ccc(Cl)cc3)=N2)cc1)N(CCO)CCO | – | 89.5 | – | – | 111.0 | –
Cc1ccc(SCCc2ccc(C)nc2)cc1 | · | – | – | · | · | –
CCOC(=O)c1c(C)nc2sc(C(=O)Nc3ccc(OC)cc3)c(N)c2c1-c1ccc(OC)cc1 | – | – | – | · | – | –
CCCCOc1ccc(CSc2ncn[nH]2)cc1 | – | – | – | – | – | 9.8
COc1ccc(C2C=C(c3ccccc3)Nc3nc(CCCO)nn32)cc1 (stereo not given) | – | – | – | – | – | –
SMILES | S1P2 antag | GALR2 ag | GALR2 blocker | MRP reversal | S1P2 agonist | MRP1 act
CN(C)CCCNS(=O)(=O)c1cc(Cl)ccc1Cl | – | – | – | – | – | –
CCCCc1ccc(NC(=O)COc2ccc(C(=O)Nc3ccccc3OC)cc2)cc1 | · | – | – | · | · | –
O=C1NC(=O)C2(COC(c3ccccc3Cl)OC2)S1 (stereo not given) | · | – | – | · | · | 7.2
CC(C)Oc1ccc(-c2nn(-c3ccccc3)cc2/C=c2\sc3ncnn3c2=O)cc1 | – | – | – | – | – | 5.8
CC1CN(c2nc3c(c(=O)n(Cc4ccc(Cl)cc4)c(=O)n3C)n2C)CC(C)O1 (stereo not given) | – | – | – | 57 | – | –
COc1ccc(OCC(O)Cn2c(=N)n(Cc3ccccc3)c3ccccc32)cc1 (stereo not given) | – | – | 29.1 | – | – | –
CC1CCCCN1CC(=O)Nc1sc2c(c1C#N)CCC2 (stereo not given) | – | – | – | – | – | –
Cc1ccc(/C=C/C2=Cc3c(sc(NC(=O)CSc4n[nH]c(N)n4)c3C#N)C(C)(C)C2)o1 | – | – | – | – | – | –
CC(C)N(Cc1cc2ccccc2[nH]c1=O)C(=O)C(C)(C)C | – | – | – | – | – | 9.3
COc1ccc(C2C=C(c3cccs3)Nc3nc(CCCO)nn32)cc1 (stereo not given) | – | – | 29.7 | – | – | –
O=[N+]([O-])c1ccc2cn(-c3ccccc3)nc2c1 | · | – | – | · | · | –
COC(=O)C1=CN(CCCN2CCCC2=O)C=C(C(=O)OC)C1c1ccccc1C(F)(F)F | – | 19.6 | – | – | 20.0 | –
CCOC(=O)c1c(NC(=O)C(C)NCc2ccco2)sc2c1CCC(C)C2 (stereo not given) | – | – | – | · | – | –
CCOC(=O)c1c(NC(=O)OC)sc(C(=O)N(CC)CC)c1C | – | – | – | 76.3 | – | –
O=C(N/N=C/c1ccccc1[N+](=O)[O-])c1ccc(COc2ccccc2-c2ccccc2)cc1 | · | – | – | · | · | 7.3
COc1ccc(-n2nnnc2S(=O)(=O)CC(=O)N2CCCCC2)cc1 | 52.6 | – | 48.2 | – | – | –
Fc1ccc2c(c1)C(c1ccncc1)=NNC(c1ccccc1)=N2 | · | – | – | · | · | –
CCCCc1ccc(NC(=O)COc2ccc(C(=O)Nc3ccccc3C)cc2)cc1 | · | 5.8 | – | · | · | –
CCc1cc(C(=O)N=Nc2c(O)[nH]c3c(Br)cc(Br)cc23)c2ccccc2n1 | · | – | – | · | · | –
COc1ccccc1NC(=O)c1sc2nc(-c3ccco3)ccc2c1N | – | – | – | – | – | 8.3
O=C(CCCc1nc(-c2ccc(Cl)cc2)no1)N1CCOCC1 | – | – | – | – | – | –
COc1ccc(/C=C(\C#N)C(=O)OCC(=O)Nc2ccc(C(C)(C)C)cc2)cc1 | · | – | – | · | · | –
COc1cccc(-c2csc(NC(=O)Oc3ccccc3)n2)c1 | – | – | – | · | – | 7.5
CC1CCN(C(=O)c2ccc(NC(=O)C3CCCO3)cc2)CC1 (stereo not given) | · | – | – | – | · | –
CCOC(=O)CN(C(=O)CSc1nnc(CNc2ccc(F)cc2)n1C)c1ccccc1 | – | – | – | – | – | –
SMILES | S1P2 antag | GALR2 ag | GALR2 blocker | MRP reversal | S1P2 agonist | MRP1 act
CN(C)c1ccc(/C=C(\C#N)C(=O)Nc2nc3c(s2)CCN(Cc2ccccc2)C3)cc1 | – | – | – | – | – | –
Cc1ccc(/C=C/C(=O)Nc2sc3c(c2C#N)CCCC3)o1 | · | 5.7 | – | · | · | –
COC(=O)C1=C(C)Nc2nnnn2C1c1ccccc1Cl (stereo not given) | – | – | – | – | – | –
O=C(/C=C/c1ccco1)Nc1ccccn1 | · | – | – | · | · | –
Cc1ccc(C(=O)N2CCN(c3ncccn3)CC2)cc1S(=O)(=O)N1CCCCC1 | · | – | – | · | · | –
COc1ccccc1C(=O)NCCCN1CCCC1=O | – | – | – | · | – | –
O=C1NC(=O)C2(COC(c3ccncc3)OC2)S1 (stereo not given) | · | – | – | · | · | –
Cc1nc(NCc2ccc3c(c2)OCO3)c2nnn(Cc3ccccc3)c2n1 | · | 6.8 | – | – | · | –
